Screens: PubChem BioAssay, National Center for Advancing Translational Sciences (NCATS)
A selection: hits, their analogues and other compounds. The true share with any hit is near 12%.
HP1b chromo inh: blocks HP1-beta chromodomain binding to methylated histone tails; 390,000 tested, 0.56% active; Potency, µM (top dose mostly 114 µM), actives largely listed as inhibitors; AlphaScreen HP1-beta / biotin-H3K9me3 peptide binding; P83916; also: nearly all actives have a fitted effect of over 70% in size
Target sequence (P83916 whole entry, looked up): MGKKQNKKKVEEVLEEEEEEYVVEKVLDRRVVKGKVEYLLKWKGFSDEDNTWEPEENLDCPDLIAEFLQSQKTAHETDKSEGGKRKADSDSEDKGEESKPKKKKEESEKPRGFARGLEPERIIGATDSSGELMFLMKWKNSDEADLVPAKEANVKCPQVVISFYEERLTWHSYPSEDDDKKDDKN
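HP1-beta protein (50 nM final) preincubated 30 min at room temperature with biotinylated H3(1-18)K9me3 peptide (50 nM) in PBS pH 7.4, 0.01% Tween-20, then compound added for 30 min. AlphaScreen streptavidin donor/nickel chelate acceptor beads (10 ug/mL final), 30 min dark, luminescence read.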
BAZ2B inh: inhibitors of human BAZ2B bromodomain; AlphaScreen BAZ2B-H3K14Ac peptide displacement; AID 504333; Potency, µM (series often up to 114 µM), usual class: inhibitors; 360,000 tested, 4.4% active; also: nearly all actives have a fitted effect of over 60% in size
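AlphaScreen luminescence quantifies BAZ2B engagement of H3K14Ac peptide; the protein and biotinylated peptide are both at 50 nM final, buffer PBS pH 7.4 with 0.01% Tween-20, all steps at room temperature.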
Sfp PPTase inh: Sfp phosphopantetheinyl transferase inhibition; 310,000 tested, 3.5% active; Potency, µM, actives largely listed as inhibitors; AID 1490; Biochemical Sfp PPTase activity, qHTS;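 also: the enzyme is Sfp with the accession as filed and its product quenches rhodamine fluorescence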
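Fluorescence-quenching assay with 15 nM Sfp, 5 uM rhodamine-CoA and 12.5 uM BHQ-2-labelled ybbR peptide in pH 7.6 Hepes/MgCl2 buffer. Enzyme was pre-incubated with compound for 15 min at room temperature. Rate was taken from the 30-min fluorescence change (525/598 nm).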
JMJD2A Tudor inh: blocks the human JMJD2A Tudor domain. O75164. AlphaScreen JMJD2A-Tudor / H3K4me3 peptide binding. Potency, µM (top dose mostly 114 µM), usual class: inhibitors. 390,000 tested, 4.4% active; also: nearly all actives have a fitted effect of over 50% in size
G9a block: inhibitors of human histone lysine methyltransferase G9a; Potency, µM (series often up to 102 µM), hits mostly inhibitors; G9a H3K9 monomethylation, AlphaScreen, 2 h; 350,000 tested, 8.8% active; Q96KQ7; also: nearly all actives have a fitted effect of over 75% in size
Target sequence (Q96KQ7 913-1193 limits assumed): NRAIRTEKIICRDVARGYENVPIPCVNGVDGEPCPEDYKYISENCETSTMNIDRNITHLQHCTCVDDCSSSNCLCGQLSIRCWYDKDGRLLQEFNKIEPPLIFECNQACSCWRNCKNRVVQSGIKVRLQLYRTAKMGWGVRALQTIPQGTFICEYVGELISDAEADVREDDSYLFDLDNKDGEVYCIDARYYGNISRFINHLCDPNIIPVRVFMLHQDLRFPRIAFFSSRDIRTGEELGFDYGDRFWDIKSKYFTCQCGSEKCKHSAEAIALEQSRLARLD
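Methyltransferase reactions run at room temperature for 2 h (20 nM enzyme, 500 nM biotin-H3K9 peptide, 20 uM SAM) after a 15 min compound preincubation; product detected by AlphaScreen beads and anti-H3K9me1 antibody.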
L3MBTL1 inh: L3MBTL1 (human) inhibition; 230,000 tested, 0.66% active; Potency, µM (series often up to 57.1 µM), hits mostly inhibitors; Q9Y468; AlphaScreen L3MBTL1–H3K9me1 peptide binding; also: nearly all actives have a fitted effect of over 60% in size
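Read-out is AlphaScreen signal from streptavidin donor and nickel chelate acceptor beads (10 ug/mL final each) bridging L3MBTL1 (50 nM) and biotinylated K9-monomethylated H3(1-15) peptide (75 nM), after 30 min compound exposure at room temperature.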
Of the large screens only hits and unclear results are named; the others gave an inactive call; ! = not confirmed by another sample. Calls follow the shape of the dose curve; as a rule, active = well fitted curve in the direction sought with a large enough effect; inconclusive = small, poorly fitted or top-dose-only effect, or another doubt; inactive = no such curve, though single readings can be large; an effect the other way counts as inactive or inconclusive.

Cc1nc(SCC(=O)Nc2ccc(S(=O)(=O)N3CCOCC3)cc2)c2c(C)c(C)sc2n1	none (no result: BAZ2B inh, Sfp PPTase inh, G9a block)
COC(=O)Sc1nc(N2CCOCC2)c2c(c1C#N)CC(C)(C)OC2	Sfp PPTase inh inconclusive, JMJD2A Tudor inh inconclusive, G9a block 7.9µM
O=C1c2ccccc2C(=O)C1(CO)c1ccccc1	G9a block 44.7µM (no result: L3MBTL1 inh)
COc1ccc(-c2nc3cnc(N4CCNCC4)nc3n(CCc3ccccc3)c2=O)cc1	Sfp PPTase inh inconclusive (no result: HP1b chromo inh, BAZ2B inh, JMJD2A Tudor inh, L3MBTL1 inh)
Cc1ccc(C(=O)N/N=C2\CC3CC=CC23)c(C)c1 (stereo unspecified)	none
CCSc1nnc(NC(=O)CSc2nccn2-c2cccc(C)c2C)s1	HP1b chromo inh inconclusive, BAZ2B inh inconclusive, JMJD2A Tudor inh 25µM, G9a block inconclusive
CSCC[C@H](NC(=O)[C@H](Cc1c[nH]c2ccccc12)NC(=O)CNC(=O)[C@H](Cc1ccc(O)cc1)NC(=O)[C@H](C)NC(=O)[C@H](CCC(=O)O)NC(=O)[C@H](CCC(=O)O)NC(=O)[C@H](CCC(=O)O)NC(=O)[C@H](CCC(=O)O)NC(=O)[C@H](CCC(=O)O)NC(=O)[C@H](CC(C)C)NC(=O)[C@H](Cc1c[nH]c2ccccc12)NC(=O)[C@@H]1CCCN1C(=O)CNC(=O)[C@@H]1CCC(=O)N1)C(=O)N[C@@H](CC(=O)O)C(=O)N[C@@H](Cc1ccccc1)C(=O)NCC(=O)O	none (no result: HP1b chromo inh, BAZ2B inh, JMJD2A Tudor inh, G9a block, L3MBTL1 inh)
COc1ccccc1NS(=O)(=O)c1ccc2nc(CCl)[nH]c2c1	G9a block 20µM (no result: L3MBTL1 inh)
Cc1n[nH]c(=S)n(/N=C/c2ccccn2)c1=O	BAZ2B inh inconclusive, Sfp PPTase inh 50µM, JMJD2A Tudor inh 2.8µM, G9a block inconclusive
CC1CCc2nn(CC(=O)Nc3ccccc3Cl)cc2C1 (stereo unspecified)	none (no result: Sfp PPTase inh, L3MBTL1 inh)
COc1ccc(CCNCc2csc3nc4ccccc4n23)cc1OC	BAZ2B inh inconclusive, JMJD2A Tudor inh 89µM, G9a block 50µM
Cc1ccc(NC(=O)c2nc(S(=O)(=O)Cc3ccc(F)cc3)ncc2Cl)cc1C	none (no result: Sfp PPTase inh, L3MBTL1 inh)
CCCCN(CCCC)C(=O)CN(C)S(=O)(=O)c1ccc2c(c1)c(=O)n(C)c(=O)n2C	none (no result: Sfp PPTase inh, L3MBTL1 inh)
O=C(CCc1nc2ccccc2s1)Nc1ccccc1	none
CN(C)c1ccc(N/C=C/C(=O)c2ccco2)cc1	BAZ2B inh 35.5µM, Sfp PPTase inh 56.2µM, JMJD2A Tudor inh inconclusive, G9a block 7.08µM (no result: L3MBTL1 inh)
Cc1ccc(Cn2c(C(=O)O)c(CNCc3ccc(OC(C)C)cc3)c3ccc(C)cc32)cc1	JMJD2A Tudor inh inconclusive, G9a block inconclusive (no result: Sfp PPTase inh, L3MBTL1 inh)
COc1ccc2c(CNCc3ccco3)c(C(=O)O)n(Cc3ccc(F)cc3Cl)c2c1	BAZ2B inh inconclusive (no result: Sfp PPTase inh, L3MBTL1 inh)
Cc1ccc(CNc2nc3ccccc3n2C)o1	none
O=C(N/N=C/c1ccc(O)c(O)c1)c1cccc(S(=O)(=O)N2CCCCC2)c1	BAZ2B inh inconclusive, JMJD2A Tudor inh inconclusive, G9a block 50µM
OCCN1CCN(C(c2cccs2)c2ccc3cccnc3c2O)CC1 (stereo unspecified)	BAZ2B inh 20µM, Sfp PPTase inh 16µM, G9a block inconclusive (no result: HP1b chromo inh, JMJD2A Tudor inh)
COc1ccc(CCNC(=O)c2c(C)nn(-c3ccc(F)cc3)c2-n2cccc2)c(OC)c1OC	none (no result: Sfp PPTase inh, L3MBTL1 inh)
NC(=O)C1CCN(c2oc(-c3ccccc3F)nc2S(=O)(=O)c2ccc(Cl)cc2)CC1	Sfp PPTase inh inconclusive, G9a block inconclusive
CCOC(=O)CCNC(C)C1COc2ccccc2O1 (stereo unspecified)	JMJD2A Tudor inh 2.8µM, G9a block 2.2µM
CN(C)S(=O)(=O)c1cccc(C(=O)Nc2n[nH]c(C(F)(F)F)n2)c1	JMJD2A Tudor inh 7.08µM (no result: L3MBTL1 inh)
COc1ccc(-c2cc(C)no2)cc1S(=O)(=O)N1CC(=O)Nc2ccccc21	G9a block 50.1µM (no result: L3MBTL1 inh)
N[C@@H](CO)C(=O)O	Sfp PPTase inh 63µM! (no result: HP1b chromo inh, BAZ2B inh, JMJD2A Tudor inh, G9a block, L3MBTL1 inh)
COc1ccccc1-c1nn2c(=O)cc(CN3CCN(C(=O)/C=C/c4ccccc4)CC3)nc2s1	none (no result: Sfp PPTase inh, L3MBTL1 inh)
CC(=O)C1=C(C)NC(SCC(N)=O)=C(C#N)C1c1sccc1C (stereo unspecified)	JMJD2A Tudor inh inconclusive
Cc1ccc(Cn2c(CNC(=O)Cc3cccc([N+](=O)[O-])c3)nc3cccnc32)cc1	none (no result: Sfp PPTase inh, L3MBTL1 inh)
C/C(CC(C)(C)c1ccccc1)=N\NS(=O)(=O)c1ccccc1	G9a block 25µM
Clc1ccc(CN2CCc3nc(Nc4ccc5c(c4)OCCO5)ncc3C2)cc1	BAZ2B inh 18µM, JMJD2A Tudor inh 28µM (no result: Sfp PPTase inh, L3MBTL1 inh)
Cc1ccc2c(c1)c(=O)c(S(=O)(=O)c1ccc(F)cc1)cn2CC(=O)Nc1ccc2c(c1)OCO2	none (no result: Sfp PPTase inh, L3MBTL1 inh)
